Compound activity from PubChem.
In the library only some 8.2% were active in any assay of this set; here they are far more common.
ELG1 repair inh: inhibitors of ELG1-dependent DNA repair in HEK293T cells. HEK293T ELG1-luciferase reporter, luminescence, 16 h; DNA damage induced by 5-fluorouridine. Potency, µM (doses to about 46.1 µM), for the others: at the highest dose activity change, negative = inhibition, hits mostly inhibitors. 330,000 tested, 2.3% active; further: on the % scale 0 is the no-effect control and ±100 the full control effect; nearly all actives have a fitted effect of over 55% in size
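Step one: seed 2,000 cells per well. Step two: pin-transfer compound or DMSO alongside 5-fluorouridine. Step three: incubate 16 hr, 37 °C, 5% CO2. Step four: add ONE-Glo, wait 30 min, read luminescence.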
MCF10A rerep: DNA re-replication induction in MCF 10a cells. 350,000 tested, 2.9% active. Potency, µM (series often up to 46.1 µM), for the others: at the top dose activity, positive = re-replication, hits mostly activators. MCF 10A DNA re-replication, Hoechst nuclear intensity, 48 h; further: % of control where 0% means no effect; nearly all actives have a fitted effect of over 50% in size
KB-V1 cytotox: KB-V1 MDR subline cytotoxicity. Potency, µM (top dose mostly 46.1 µM), actives largely listed as cytotoxic. 400,000 tested, 3.4% active. KB-V1 MDR cells viability, CellTiter-Glo, 72 h; further: on the % scale 0 is the no-effect control and ±100 the full control effect; nearly all actives have a fitted effect of over 60% in size
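Potencies derive from concentration-effect curves fitted to normalized luminescence (CellTiter-Glo) of KB-V1 cells treated for 72 h at 37 degrees C in phenol-red-free DMEM containing 10% FBS.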
KB-3-1 tox: kills parental KB-3-1 adenocarcinoma cells. KB-3-1 viability, CellTiter-Glo ATP luminescence, 72 h. Potency, µM (top dose mostly 46.1 µM), usual class: cytotoxic. 400,000 tested, 1.4% active. AID 1347075; further: on the % scale 0 is the no-effect control and ±100 the full control effect; nearly all actives have a fitted effect of over 60% in size
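Cytotoxicity in the drug-sensitive parental line KB-3-1 was scored as loss of CellTiter-Glo luminescence following 72 h incubation with compound. Values come from curve fitting of normalized concentration-response data.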
SW480 rerep: DNA re-replication induction in SW480 cells; SW480 DNA re-replication, Hoechst DNA content imaging, 48 h; Potency, µM (series often up to 46.1 µM), for the others: at the top dose re-replication activation, hits mostly activators; 340,000 tested, 1.8% active; further: % of control where 0% means no effect; nearly all actives have a fitted effect of over 55% in size
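Image-based read-out: total Hoechst fluorescence of nuclei (405 nm excitation, 500-530 nm emission), with hits raising the fraction of high-intensity nuclei. SW480 colon cells incubated 48 hr with compounds at 37 C.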
* = called active by the depositor; i = inactive; ? = inconclusive; / = not tested or not shown; [ ] = another dose, or the depositor's remark. The call rests on the fitted dose curve; in most records, active means well fitted curve in the direction sought with a large enough effect; inconclusive means small, poorly fitted or top-dose-only effect, or another doubt; inactive means no such curve, though single readings can be large; an effect the other way counts as inactive or inconclusive. Potency means the concentration at half of the fitted maximal effect.

SMILES	ELG1 repair inh	MCF10A rerep	KB-V1 cytotox	KB-3-1 tox	SW480 rerep
Nc1nn(-c2ccccc2)c(N)c1N=Nc1ccc2c(c1)OCO2	?	?	3.26µM*	7.31µM*	16.4µM*
Cc1ccc(S(=O)(=O)N2[C@H](c3cccc(Cl)c3)CC(=O)[C@@H]3CN(S(=O)(=O)c4ccccc4C)[C@H](c4ccc(Cl)cc4)C[C@@H]32)cc1	/	/	i	3.66µM*	/
CCN(CC)C(=O)C(C)N(C#N)c1nc(NC(C)C)nc(NC(C)C)n1 (centres undefined)	13.8%	4.2%	9.2µM*	i	1.9%
O=C(Nc1ccc(F)cc1)c1ccc(Br)c(S(=O)(=O)N2CCOCC2)c1	14.6µM*	3.1%	i	i	-67.0%
CCOC(=O)c1c(NC(NC(=O)C(C)C)C(Cl)(Cl)Cl)sc2c1CCC2 (centres undefined)	-12.5%	23.1µM*	23.1µM*	?	?
COc1ccc(/C=C/c2ccc3ccccc3[n+]2C)c(OC)c1OC	/	/	i	?	/
C#CCOCC1CNC(=S)O1 (centres undefined)	/	/	i	i	/
Cc1ccc(Cl)cc1N1CCN(C(=O)CN2C(=O)c3cccc4cccc2c34)CC1	20.6µM*	-28.8%	i	i	-4.1%[9.22 µM]
Cc1cc(NC(=O)c2ccccc2Cl)ccc1NC(=O)c1ccccc1Cl	6.6%	2.6%	i	i	-2.5%
C=C(C)CNC(=S)NNC(=O)c1ccco1	-12.4%	16.4µM*	i	i	1.84µM*
CCCNC(=O)c1cc(C2CCCCN2C(=O)c2cc(C(C)(C)C)nn2C)on1 (centres undefined)	/	/	16.4µM*	?	/
COc1ccc(S(=O)(=O)N(C)C)cc1NC(=O)c1ccc(OCC2CCCO2)cc1 (centres undefined)	/	/	i	i	/
CCC1=[N+](CC(=O)c2ccc(Br)cc2)CCn2c(C)ccc21	?	?	?	?	-11.6%
O=C(O)c1ccc(Cl)c(S(=O)(=O)N(Cc2ccccc2)c2ccccc2Cl)c1	-24.0%	8.2µM*	?	?	0.9%
CC(=O)c1ccc(NC(=O)CSc2ccc(-c3sc(C)nc3C)nn2)cc1	18.3µM*	16.6%	i	i	-29.0%
COCc1cc(S(=O)c2ccc(Cl)cc2)nc(C)n1 (centres undefined)	-17.1%	14.6µM*	i	i	?
CCCNCC(O)Cn1c2ccccc2n2c(=O)cc(C)c(C#N)c12 (centres undefined)	?	0.2%	?	i	-0.3%
Cc1cc(Br)ccc1NC(=O)CN1C(=O)C2CC=CCC2C1=O (centres undefined)	-6.8%	3.8%	i	i	6.2%
COCCNC(=O)c1ccc(N2CCCCC2)c(NS(=O)(=O)c2ccc(C)cc2)c1	-0.4%	-4.6%	?	i	0.0%
NC(COCc1ccccc1)c1csc(Nc2cc(NCCCO)ncn2)n1 (centres undefined)	/	/	i	i	/
O=C(Nc1ccc(Cl)cc1)c1cc2c(cc1O)[nH]c1ccccc12	?	4.61µM*	?	?	1.9%
CCOC(=O)c1c(NC(=O)CC(C)C)sc(C(C)=O)c1C	-27.6%	18.2%	i	i	0.4%
COc1cccc(N2CCN(C(=O)C3CCCN(S(=O)(=O)c4ccc(Br)s4)C3)CC2)c1 (centres undefined)	/	/	i	i	/
O=C1CC(c2cccc(Cl)c2)c2cc3c(cc2N1)CCC3 (centres undefined)	-11.4%	3.5%	8.2µM*	i	-2.1%
CNC(=S)NNC(=O)CCn1nc(C)c(Br)c1C	/	-2.3%	i	i	?
SMILES	ELG1 repair inh	MCF10A rerep	KB-V1 cytotox	KB-3-1 tox	SW480 rerep
O=C(NCCCO)/C(=C\c1cn(-c2ccccc2)nc1-c1cccnc1)NC(=O)c1ccccc1	?	0.2%	i	i	-12.7%
Cc1c(N)cc[n+](CC(=O)c2ccccc2)c1C	14.4%	-14.1%	?	5.17µM*	?
COc1ccccc1NC(=O)CSc1nc2sc(C)c(C)c2c(=O)n1C	14.6µM*	10.8%	?	i	-1.6%
COc1ccc(OC)c2c1C(=O)C(Cl)=C(Cl)C2=O	20.6µM*	2.59µM*	5.17µM*	5.8µM*	?
CC[C@H](C)Cc1cn([C@@H](CCCCNC(=O)OC(C)(C)C)C(=O)NCCCCCCCCCCC(=O)N2CCN(C(=O)OC(C)(C)C)CC2)nn1	?	-1.8%	i	i	-5.1%
NC1CCc2ccccc21 (centres undefined)	/	/	i	?	/
COc1ccc(N2C(=O)CC(Sc3nnnn3-c3ccc(F)cc3)C2=O)cc1 (centres undefined)	7.8%	?	i	i	10.3µM*
CC(C)(C)NC(=O)C[C@H]1C[C@H](C(=O)N2CCCCC2)[C@@]2(CCc3ccccc3)c3[nH]c4ccc(Cl)cc4c3CCN2C1=O	-8.2%	2.4%	i	i	-0.1%
CCCCCCCCCCS(=O)(=O)N/N=C/c1ccccc1OC	6.5%	18.4µM*	i	i	-1.5%
CCOC1CCCc2oc(-c3ccc(N(C)C)cc3)c(C(=O)OC)c21 (centres undefined)	/	/	8.2µM*	?	/
O=C(c1ccccc1Cl)N1CCCC(c2nc3c(nnn3Cc3ccc(F)cc3F)c(=O)[nH]2)C1 (centres undefined)	/	/	i	i	/
Cc1nc(C)n(CC(O)COc2ccc3ccccc3c2)n1 (centres undefined)	-0.4%	0.3%	20.6µM*	i	-4.1%
Oc1ccc(Nc2nc3ccccc3nc2Nc2ccc(O)cc2)cc1	?	1.46µM*	?	i	4.61µM*
